Here are results for 27 molecules from PubChem BioAssay (Tox21).

A short description of test [1]: qHTS assay to identify small molecule antagonists of the sonic hedgehog signaling (Shh) pathway (AID 1259369). Note: nearly all actives have a fitted effect of over 45% in size. Note: potency is the fitted concentration of half-maximal effect. Summed up:
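Conditioned medium drives Shh signalling in 3T3Gli1-Luc cells; compounds in DMSO co-applied, 24hr at 37 C, then luciferase luminescence.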

A short description of test [2]: qHTS assay to identify small molecule agonists of the androgen receptor (AR) signaling pathway in the presence of an antagonist - cell viability counter screen (AID 1259379; active = well fitted curve in the direction sought with a large enough effect in the repeat runs; an effect the other way counts as inactive or inconclusive; note: nearly all actives have a fitted effect of over 25% in size; note: potency is the fitted concentration of half-maximal effect;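 for activity change, negative = cytotoxicity: MDA-kb2 human breast cancer cells carrying an MMTV luciferase reporter; series mostly up to about 92 µM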). The gist of the method: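 A CellTiter-Fluor read-out measured viability of MDA-kb2 reporter cells (MMTV promoter with AR and GR response elements). Treatment: nilutamide 3.0uM final with compounds at 15 concentrations, 16 hr, 37C, 0% CO2.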

The nature of test [3]: qHTS assay to identify small molecule agonists of the estrogen receptor beta (ER-beta) signaling pathway - cell viability counter screen (AID 1259380; active = well fitted curve in the direction sought with a large enough effect in the repeat runs; an effect the other way counts as inactive or inconclusive; note: nearly all actives have a fitted effect of over 30% in size; note: potency is the fitted concentration of half-maximal effect). Summed up:
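Cells used were ER-beta-UAS-bla HEK293T in medium with 2% charcoal-stripped FBS. They were treated for 16 hr at 37C. Viability came from CellTiter-Glo luminescence.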

The nature of test [4]: qHTS assay to identify small molecule antagonists of the estrogen receptor beta (ER-beta) signaling pathway - cell viability counter screen (AID 1259382; active = well fitted curve in the direction sought with a large enough effect in the repeat runs; an effect the other way counts as inactive or inconclusive; note: nearly all actives have a fitted effect of over 55% in size; note: potency is the fitted concentration of half-maximal effect; for activity change, negative = cytotoxicity: series mostly up to about 92 µM). Summed up:
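Agonist-stimulated (1nM E2) ER-beta-UAS-bla HEK293T cells are incubated with library compounds for 16 hr at 37C. Cell viability is then assessed in the reporter-assay wells by adding CellTiter-Glo and reading luminescence after 30 min.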

Test [5] concerns the target Estrogen receptor (Homo sapiens) (UniProt P03372). Put plainly: qHTS assay to identify small molecule agonists of the estrogen receptor alpha (ER-alpha) signaling pathway in the presence of an antagonist (AID 1259383). For activation: top concentration of the series differs between compounds. Note: nearly all actives have a fitted effect of over 15% in size. Note: potency is the fitted concentration of half-maximal effect. The gist of the method: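 Using VM7Luc4E2 cells seeded 24hr before treatment, antagonist ICI-182,780 (10.0nM final) was added, followed by compounds at 15 concentrations. Plates incubated 22hr; ONE-Glo luminescence quantified reporter activity.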

Test [6] is described as follows: qHTS assay to identify small molecule agonists or antagonists of the thyroid stimulating hormone receptor (TSHR) signaling pathway - wild type cell line counter screen (AID 1259384). The gist of the method:
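Wild-type Hek293 cells, 800/well, 18 h at 37C, then compound with Ro20-1724 for 30 min RT. cAMP by HTRF (cAMP-d2/anti-cAMP cryptate), 1 h RT, fluorescence read. 15 concentrations, triplicates.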

Test [7] concerns the target Thyrotropin receptor (Homo sapiens) (UniProt P16473). The experiment in a line: qHTS assay to identify small molecule antagonists of the thyroid stimulating hormone receptor (TSHR) signaling pathway (AID 1259385). Note: nearly all actives have a fitted effect of over 20% in size. Note: potency is the fitted concentration of half-maximal effect. The gist of the method: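 TSHR-HEK293 cells (800/well) plated 18 h, then compounds with Ro20-1724 and TSH at 1.5 ng/mL final, 30 min at room temperature. cAMP quantified by HTRF (cAMP-d2/anti-cAMP-cryptate, 1 h); 15 concentrations in triplicate.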

For test [8], the target named is Androgen receptor (Homo sapiens) (UniProt P10275). Put plainly: qHTS assay to identify small molecule agonists of the androgen receptor (AR) signaling pathway in the presence of an antagonist (AID 1259381). Note: nearly all actives have a fitted effect of over 15% in size. The gist of the method: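 Using human MDA-kb2 cells with an MMTV promoter–luciferase construct (AR and GR response elements), agonist activity is scored under 3.0uM nilutamide (final) co-treatment; 16hr incubation, 37C, luminescence readout via ONE-Glo.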

Test [9] addresses Estrogen receptor beta (Homo sapiens) (UniProt Q92731). The experiment in a line: qHTS assay to identify small molecule agonists of the estrogen receptor beta (ER-beta) signaling pathway (AID 1259377; active = well fitted activation curve with a large enough effect in the signal ratio in the repeat runs, not every such curve was filed as active; the % refers to the signal ratio). Summed up: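 Agonist mode cell assay in GripTite HEK293T cells expressing an ER-beta fusion that drives beta-lactamase from an Upstream Activator Sequence; 16 hr compound exposure at 37C, then 2 h LiveBLAzer B/G FRET substrate at room temperature, fluorescence read-out.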

For test [10] the target is unchanged. Put plainly: qHTS assay to identify small molecule antagonists of the estrogen receptor beta (ER-beta) signaling pathway (AID 1259378; active = well fitted inhibition curve with a large enough effect in the signal ratio in the repeat runs, not every such curve was filed as active; the % refers to the signal ratio). Summed up: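 ER-beta-UAS-bla HEK293T cells in 2% charcoal-stripped FBS medium treated with compound plus 1nM final 17-beta-estradiol for 16 hr at 37C. Beta-lactamase reporter read by FRET substrate fluorescence after 2 hours at room temperature.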

Several values for one entry are separate records, joined by “and”; a condition that tells them apart may be missing. Equal entries are not always repeated. Inconclusive results are not listed. The source holds several records for some structures; these can differ, active in one and inactive in another. Activity calls are given as the source filed them. Unless noted, calls come from the whole dose curve.
% is set by controls: 0 for no effect and ±100 for the full control effect.

Androgen receptor (Homo sapiens), sequence (P10275 whole entry, looked up): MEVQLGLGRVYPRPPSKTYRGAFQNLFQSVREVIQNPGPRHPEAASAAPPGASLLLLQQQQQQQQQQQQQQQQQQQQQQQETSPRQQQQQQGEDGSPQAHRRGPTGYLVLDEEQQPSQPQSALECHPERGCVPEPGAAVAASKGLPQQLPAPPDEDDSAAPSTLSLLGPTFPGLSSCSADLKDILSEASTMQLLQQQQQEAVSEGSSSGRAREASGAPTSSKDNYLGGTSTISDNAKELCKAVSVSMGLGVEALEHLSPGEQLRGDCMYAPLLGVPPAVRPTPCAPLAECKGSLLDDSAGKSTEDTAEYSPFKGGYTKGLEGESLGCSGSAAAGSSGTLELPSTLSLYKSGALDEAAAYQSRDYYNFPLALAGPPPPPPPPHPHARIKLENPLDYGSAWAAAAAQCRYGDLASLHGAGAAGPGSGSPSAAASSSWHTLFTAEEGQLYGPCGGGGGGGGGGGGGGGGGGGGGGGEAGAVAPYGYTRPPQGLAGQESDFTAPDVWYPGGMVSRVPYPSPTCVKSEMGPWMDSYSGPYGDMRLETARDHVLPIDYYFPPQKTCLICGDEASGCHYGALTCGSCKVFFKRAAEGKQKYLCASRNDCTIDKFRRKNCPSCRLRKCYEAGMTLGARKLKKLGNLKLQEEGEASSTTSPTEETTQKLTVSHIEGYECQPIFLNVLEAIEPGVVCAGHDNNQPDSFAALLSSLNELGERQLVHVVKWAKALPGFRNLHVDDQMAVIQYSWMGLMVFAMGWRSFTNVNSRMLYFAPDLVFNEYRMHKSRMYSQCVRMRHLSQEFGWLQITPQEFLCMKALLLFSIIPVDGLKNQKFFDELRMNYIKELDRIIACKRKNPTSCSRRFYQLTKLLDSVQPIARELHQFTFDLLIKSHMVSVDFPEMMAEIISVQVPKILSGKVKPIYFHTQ
Estrogen receptor beta (Homo sapiens), sequence (Q92731 whole entry, looked up, the tested form may be a part): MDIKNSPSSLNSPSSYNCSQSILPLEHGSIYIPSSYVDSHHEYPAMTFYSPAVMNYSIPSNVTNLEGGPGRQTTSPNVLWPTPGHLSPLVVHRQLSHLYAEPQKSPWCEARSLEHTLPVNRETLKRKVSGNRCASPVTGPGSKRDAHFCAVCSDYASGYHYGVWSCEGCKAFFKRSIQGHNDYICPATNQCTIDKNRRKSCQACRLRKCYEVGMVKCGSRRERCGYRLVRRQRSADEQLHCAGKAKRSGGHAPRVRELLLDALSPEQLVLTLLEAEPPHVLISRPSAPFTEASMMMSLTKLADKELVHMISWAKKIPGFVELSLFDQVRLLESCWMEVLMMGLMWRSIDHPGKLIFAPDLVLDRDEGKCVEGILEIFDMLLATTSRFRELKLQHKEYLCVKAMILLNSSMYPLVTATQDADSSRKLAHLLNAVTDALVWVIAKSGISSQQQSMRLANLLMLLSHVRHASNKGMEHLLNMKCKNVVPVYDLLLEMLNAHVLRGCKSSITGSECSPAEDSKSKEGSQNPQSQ
Thyrotropin receptor (Homo sapiens), sequence (P16473 whole entry, looked up): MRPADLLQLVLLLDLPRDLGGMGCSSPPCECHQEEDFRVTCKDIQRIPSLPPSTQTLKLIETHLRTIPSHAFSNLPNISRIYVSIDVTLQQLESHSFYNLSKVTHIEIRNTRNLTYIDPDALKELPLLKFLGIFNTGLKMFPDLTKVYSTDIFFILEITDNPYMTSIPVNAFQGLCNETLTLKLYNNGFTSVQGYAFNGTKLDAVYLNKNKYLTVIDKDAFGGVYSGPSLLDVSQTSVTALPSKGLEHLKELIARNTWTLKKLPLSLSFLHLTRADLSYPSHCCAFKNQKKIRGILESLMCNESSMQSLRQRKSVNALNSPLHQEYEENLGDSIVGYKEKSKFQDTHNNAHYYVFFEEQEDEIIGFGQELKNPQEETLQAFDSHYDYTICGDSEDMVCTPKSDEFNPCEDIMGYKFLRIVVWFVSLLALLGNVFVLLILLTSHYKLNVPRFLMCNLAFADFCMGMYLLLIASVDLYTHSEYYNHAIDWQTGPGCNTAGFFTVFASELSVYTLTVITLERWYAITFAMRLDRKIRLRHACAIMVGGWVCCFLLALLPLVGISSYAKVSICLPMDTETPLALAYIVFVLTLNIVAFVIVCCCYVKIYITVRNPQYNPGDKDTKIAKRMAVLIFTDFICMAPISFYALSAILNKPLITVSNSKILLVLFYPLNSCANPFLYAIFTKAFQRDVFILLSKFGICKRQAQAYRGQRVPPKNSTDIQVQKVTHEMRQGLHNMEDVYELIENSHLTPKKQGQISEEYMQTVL
Estrogen receptor (Homo sapiens), sequence (P03372 whole entry, looked up): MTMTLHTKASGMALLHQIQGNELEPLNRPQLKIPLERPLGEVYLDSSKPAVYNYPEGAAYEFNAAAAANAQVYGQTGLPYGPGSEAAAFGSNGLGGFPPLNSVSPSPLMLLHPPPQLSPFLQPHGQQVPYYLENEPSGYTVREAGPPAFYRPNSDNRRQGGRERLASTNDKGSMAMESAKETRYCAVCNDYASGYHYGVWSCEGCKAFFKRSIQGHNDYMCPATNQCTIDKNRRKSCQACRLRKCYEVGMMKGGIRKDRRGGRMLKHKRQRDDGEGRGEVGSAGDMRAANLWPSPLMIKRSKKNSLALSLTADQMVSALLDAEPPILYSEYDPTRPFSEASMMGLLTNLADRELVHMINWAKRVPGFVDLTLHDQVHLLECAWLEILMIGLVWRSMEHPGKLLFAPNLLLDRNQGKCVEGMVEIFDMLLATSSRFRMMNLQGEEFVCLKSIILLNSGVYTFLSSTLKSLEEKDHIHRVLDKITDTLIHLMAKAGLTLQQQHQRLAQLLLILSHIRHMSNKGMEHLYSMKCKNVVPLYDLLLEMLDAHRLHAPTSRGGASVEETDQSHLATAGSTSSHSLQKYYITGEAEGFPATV

Turning to `C#CC1(O)CC[C@H]2[C@@H]3CCC4=CCCC[C@@H]4[C@H]3CC[C@@]21C` (some centres not stated), the Potency was 48.6 µM (active) and inactive in test [1]; 61.1 µM (active) and 29.8 µM (active) in test [3]; 61.1 µM (active) and 26.6 µM (active) in test [4]; 611 nM (active) and 473 nM (active) in [5]. Besides, the Potency entry in test [2] and in [7] was “inactive” throughout. The outcome in test [6] was inactive.
Turning to `Cc1c(N)cccc1C(F)(F)F`, the Potency entry in test [1], in test [2], in [3], in test [4] and in test [7] was “inactive” in each case. Besides, the outcome in test [8] and in test [6] was inactive.
On to `O=C(O)c1cccc(C(F)(F)F)c1`, for which the Potency result in [1], in [2], in test [3], in test [4], in test [5] and in [7] was “inactive” each time. Besides, in [6], the molecule was called inactive.
As for `Cc1cc(C(C)(C)C)cc(C)c1CC1=NCCN1`, the Potency result in test [1], in [2], in test [3], in [4], in test [5] and in test [7] was “inactive” each time. Further, in [6], the molecule was called inactive.
Turning to `c1cnccn1`, the Potency entry in test [1], in test [2], in [3], in [4], in test [5] and in test [7] was “inactive” in each case. Moreover, the result in test [6] was inactive.
On to `CCCCCCCCCCCCCC[N+](C)(C)Cc1ccccc1`, for which the Potency in test [1] is 349 nM (active) and 422 nM (active); in [2], 43.9 µM (active) and 29.8 µM (active) and 14.1 mM (active); in test [3], 27.7 µM (active) and 10.6 µM (active) and 11.2 mM (active); in [4], 19.6 µM (active) and 9.44 µM (active) and 10 mM (active). For the same molecule, the Potency entry in test [5] and in test [7] was “inactive” each time. In [6], the result was inactive.
Regarding `O=C(Oc1ccccc1)Oc1ccccc1`, the Potency entry in test [1], in [2], in [3], in test [4] and in test [5] was “inactive” throughout. For the same molecule, the molecule was called inactive in test [6].
As to `COc1ccc2cc1Oc1ccc(cc1)C[C@H]1c3c(cc4c(c3Oc3cc5c(cc3OC)CCN(C)[C@@H]5C2)OCO4)CCN1C`, the Potency in test [1] is 3.76 µM (active); in [2] it was 26.6 µM (active); in test [3], 26.6 µM (active); in test [7], 23.7 µM (active). The outcome in test [8] and in [6] was inactive. For the same molecule, the Potency entry in [4] and in test [5] was “inactive” throughout.
As for `C=C(CC)C(=O)c1ccc(OCC(=O)O)c(Cl)c1Cl`, the Potency was 6.68 µM (active) in [1], 60.7 µM (active) in test [2], 48.2 µM (active) in test [3] and 60.7 µM (active) in [4]. Moreover, the Potency entry in test [5] and in test [7] was “inactive” each time. For the same molecule, the call in [6] was inactive.
With `c1ccc(SSc2ccccc2)cc1`, the Potency result in [9], in test [10] and in [2] was “inactive” throughout.
Consider `NC[C@H]1O[C@H](O[C@H]2[C@H](O[C@@H]3O[C@H](CO)[C@@H](O)[C@H]3O)C(O)[C@H](N)C[C@@H]2N)[C@H](N)[C@@H](O)[C@@H]1O` (some centres not stated), for which the results for the activity change, negative = inhibition in [1] and in test [7] were -6.57% [at 8.39 µM] (inactive) and -4.82% [at 8.39 µM] (inactive), respectively. For the same molecule, the activity change, negative = cytotoxicity was 2.75% [at 8.39 µM] (inactive) in [2], 1.6% [at 8.39 µM] (inactive) in test [3] and 0.11% [at 8.39 µM] (inactive) in test [4]. For the same molecule, the cAMP activity change in [6] was -9.73% [at 8.39 µM] (inactive).
Turning to `CCC(C)[O-].CCC(C)[O-].CCOC(=O)/C=C(/C)[O-].[Al+3]`, the Potency result in test [1], in test [2], in test [3], in test [4] and in test [7] was “inactive” throughout. Besides, the molecule was called inactive in [6].
Regarding `O=C1OC2(c3ccc(O)cc3Oc3cc(O)ccc32)c2ccc(N=C=S)cc21`, the Potency entry in test [1], in [3] and in [7] was “inactive” each time. The call in [6] was inactive.
Consider `CC(C)CCOC(=O)/C=C/c1ccccc1`, for which the Potency result in test [1], in [2] and in test [3] was “inactive” throughout. The result in test [6] was inactive.
As for `Cc1ccc(C(=O)O)cc1`, the Potency entry in test [1], in test [2], in [3], in [4] and in test [7] was “inactive” throughout. Besides, the result in [6] was inactive.
In the case of `CC1(C)CCC[C@]2(C)[C@H]3CC(=O)O[C@]3(C)CC[C@@H]12`, the Potency in test [1] was 30.6 µM (active). Besides, the Potency result in [2], in [4], in test [5] and in test [7] was “inactive” throughout. Besides, the call in test [6] was inactive.
As for `NC(=S)NC(N)=S`, the Potency entry in [1], in test [2], in test [4] and in [7] was “inactive” in each case. The outcome in [8] and in test [6] was inactive.
As to `O=C(O)CN(CCN(CC(=O)O)CC(=O)O)CC(=O)O`, the values for the activity change, negative = inhibition in [1] and in test [7] were 12.7% [at 3.27 µM] (inactive) and 1.34% [at 3.27 µM] (inactive), respectively. Further, the activity change, negative = cytotoxicity in [2] was -0.833% [at 3.27 µM] (inactive); in test [3], 0.439% [at 3.32 µM] (inactive); in test [4], 2.74% [at 3.27 µM] (inactive). In addition, the cAMP activity change in test [6] is -0.412% [at 3.27 µM] (inactive).
`CC1(C)CCC[C@]2(C)[C@H]3CCO[C@]3(C)CC[C@@H]12`: the Potency entry in test [1], in test [2], in [3], in test [4] and in test [7] was “inactive” each time. Moreover, the call in test [6] was inactive.
Regarding `O=C(/C=C/c1ccc(O)c(O)c1)O[C@@H](C(=O)O)[C@@H](OC(=O)/C=C/c1ccc(O)c(O)c1)C(=O)O`, the Potency result in [9], in test [10], in [2] and in test [3] was “inactive” in each case.
On to `Nc1nc(-c2ccccc2)cs1`, for which the Potency entry in [1], in [2], in test [3], in test [4] and in [7] was “inactive” each time. For the same molecule, the molecule was classed as inactive in [6].
For the molecule `O=C(O)c1cc(N=Nc2ccc([N+](=O)[O-])cc2)ccc1O`, the Potency entry in [1], in test [5] and in [7] was “inactive” throughout. Further, the Potency in test [2] was 60 µM (active). For the same molecule, the outcome in [6] was inactive.
Take `CC(=O)[C@H]1CC[C@H]2[C@@H]3CCC4=CC(=O)CC[C@]4(C)[C@H]3CC[C@]12C`: the Potency in test [1] was 9.63 µM (active) and 6.11 µM (active); in test [2], 60.8 µM (active); in test [3], 54.2 µM (active) and 61.1 µM (active). The Potency entry in [5] is “inactive”. In addition, the molecule was classed as inactive in [6].
Turning to `O=C(O)c1cc(-c2ccc(F)cc2F)ccc1O`, the Potency result in [1], in test [2] and in [5] was “inactive” each time.
Regarding `CCC(C)n1ncn(-c2ccc(N3CCN(c4ccc(OC[C@H]5CO[C@](Cn6cncn6)(c6ccc(Cl)cc6Cl)O5)cc4)CC3)cc2)c1=O` (some centres not stated), the Potency in [1] is 1.68 µM (active). Besides, the Potency entry in test [2], in test [4], in [5] and in test [7] was “inactive” each time. Also, the result in [6] was inactive.
`CCN(CCN)c1cccc(C)c1`: the Potency in test [1] is 7.77 µM (active). The Potency result in test [2], in test [5] and in test [7] was “inactive” in each case. In addition, in test [6], the result was inactive.
For `CCOc1ccc2ccccc2c1C(=O)N[C@@H]1C(=O)N2[C@@H]1SC(C)(C)[C@@H]2C(=O)O`, the Potency entry in test [1], in [2], in [4], in test [5] and in test [7] was “inactive” in each case. The result in [8] and in [6] was inactive.
